Experimental findings from PubChem BioAssay (EPA / NIEHS) are described below.

The target of test [1] is Estrogen receptor (Homo sapiens) (UniProt P03372). In words: CCTE_Deisenroth_AIME_384WELL_LUC_Active: CCTE's 384-well Estrogen Receptor Transactivation Assay with AIME metabolic competence (ERTA luciferase; metabolism positive), Deisenroth Lab (AID 2284030; active = hit-call score of the fitted dose curve at least 0.9, where 1 is the maximum). The gist of the method:
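VM7Luc4E2 breast cells were given, for 24 hours, medium pre-incubated for 2 hours with parent chemical (0.002-200 uM, 10 concentrations) and alginate-encapsulated phenobarbital/beta-naphthoflavone-induced rat hepatic S9. Luciferase gain of signal was fitted against 17beta-estradiol; n=4 or more.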

Test [2] can be described thus: CCTE_Harrill_HTTr_Viability_MCF7: CCTE's 6-hour Cell Viability Assessment for the High-Throughput Transcriptomics (HTTr) Platform, in MCF-7 cells cultured in DMEM + 10% fetal bovine serum, Harrill Lab (AID 2284010). An outline of the steps:
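Read-out is propidium iodide gain of signal by high-content imaging, reflecting membrane integrity loss. Measurements are taken 6 h after dosing, eight concentrations per chemical, with DMSO serving as baseline for bidirectional curve fitting.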

The nature of test [3]: CCTE_Harrill_HTTr_Apoptosis_MCF7: CCTE's 6-hour Apoptosis Assessment for the High-Throughput Transcriptomics (HTTr) Platform, in MCF-7 cells cultured in DMEM + 10% fetal bovine serum, Harrill Lab (AID 2284011). The gist of the method:
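High-content imaging of CellEvent Caspase 3/7 Green signal follows a six-hour exposure, with eight concentrations per chemical. MCF-7 cells grown in DMEM plus 10% fetal bovine serum; activity fitted in both directions against DMSO.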

Test [4] is described as follows: CCTE_Harrill_HTTr_CellCount_MCF7: CCTE's Cell Proliferation Assessment for the High-Throughput Transcriptomics (HTTr) Platform, Harrill Lab (AID 2284012; active = hit-call score of the fitted dose curve at least 0.9, where 1 is the maximum;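 note: cells exposed to compound for six hours; intended direction is loss of nuclei count meaning fewer cells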). The gist of the method: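 Cell count served as viability reporter: loss of Hoechst-stained nuclei, counted by high content imaging, marks decreased growth or survival. Exposure was 6 h in MCF-7 cells across eight concentrations, with DMSO as baseline.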

The nature of test [5]: CCTE_Shafer_MEA_acute_burst_number: CCTE's Neural Acute Assay for Single-Electrode Bursts, Shafer Lab (AID 2284013). An outline of the steps: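 Primary rat cortical neurons on 16-electrode MEA wells, DIV 13 or 15, exposed to compound (0.03-40 uM; ≥3 wells); 40-min recordings at 37 C before and after treatment. Burst count expressed as percent change from baseline, DMSO as negative control.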

A short description of test [6]: CCTE_Shafer_MEA_acute_burst_duration_mean: CCTE's Neural Acute Assay for Mean Burst Duration, Shafer Lab (AID 2284014).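 Note: hits are decreases in mean burst duration relative to DMSO controls.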 An outline of the steps:
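Mean burst duration was compared between a 40 min baseline and a 40 min recording in the presence of compound (0.03-40 uM, 37 C), giving percent change per well. Cultures were rat cortical neurons at DIV 13 or 15; wells needed ≥10 active electrodes.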

Test [7] is described as follows: CCTE_Shafer_MEA_acute_interburst_interval_mean: CCTE's Neural Acute Assay for Mean Interburst Interval, Shafer Lab (AID 2284016).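 Note: percent change of mean interburst interval versus each well's own pre-dose baseline; curves fitted for decrease in interburst interval relative to DMSO.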 An outline of the steps: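 MEA recording of spontaneous network bursting in primary rat cortical cultures; mean interburst interval was compared before and after a 40-min compound exposure (0.03-40 uM) and expressed as percent change, relative to DMSO.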

A short description of test [8]: CCTE_Shafer_MEA_acute_burst_percentage_mean: CCTE's Neural Acute Assay for Percentage of Spikes in a Burst, Shafer Lab (AID 2284017).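 For AC50: curve fitted for loss of signal so potency reflects decreased burst percentage.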 The gist of the method: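 Compounds were tested at 0.03-40 uM on primary rat cortical neuron networks grown over microelectrodes, with at least three wells per compound. Spontaneous firing was recorded for 40 min before and 40 min after dosing, and the change in burst percentage was computed per well.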

Test [9] in a line: CCTE_Shafer_MEA_acute_burst_percentage_std: CCTE's Neural Acute Assay for Standard Deviation of Burst Percentage, Shafer Lab (AID 2284018).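 Note: fitted in the negative direction so actives lower burst percentage SD.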 The gist of the method:
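Value is percent change from baseline in the across-electrode SD of spikes-in-bursts percentage, wells with >/= 10 active electrodes. Acute 40-min exposure to 0.03-40 uM on DIV 13 or 15 rat cortical cultures, recorded at 37 C after 40-min baseline.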

Test [10] in a line: CCTE_Shafer_MEA_acute_per_network_burst_spike_number_mean: CCTE's Neural Acute Assay for Average Number of Spikes in a Network Burst, Shafer Lab (AID 2284019). The gist of the method: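 Percent change from baseline in mean spikes per network burst, spikes detected at 8x rms noise. Each compound at 0.03-40 uM in at least three wells of rat cortical cultures, recorded 40 min before and 40 min during exposure.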

The nature of test [11]: CCTE_Shafer_MEA_acute_per_network_burst_spike_number_std: CCTE's Neural Acute Assay for Standard Deviation of Number of Spikes in a Network Burst, Shafer Lab (AID 2284020).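 Note: fitted for decrease in spike-number SD versus DMSO so actives lower it.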 The gist of the method:
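Endpoint: percent change from 40 min baseline in standard deviation of spikes per network burst, after 40 min compound exposure (0.03-40 uM, 37 C). Cortical rat neurons on MEA at DIV 13 or 15; spikes detected at 8x rms noise, 300-5000 Hz band-pass.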

Test [12] is described as follows: CCTE_Shafer_MEA_acute_per_network_burst_electrodes_number_mean: CCTE's Neural Acute Assay for Mean Number of Electrodes in a Network Burst, Shafer Lab (AID 2284021).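 Note: curves fitted for decreases only so hits reduce electrodes per burst.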 The gist of the method:
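Percent change from baseline was computed as mean electrode count per network burst, comparing 40 min recordings before and during compound (0.03-40 uM) exposure. Cultures were rat cortical neurons at DIV 13 or 15, recorded on MEAs at 37 C with an adaptive 8x rms threshold.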

Test [13] in a line: CCTE_Shafer_MEA_acute_network_burst_percentage: CCTE's Neural Acute Assay for Percentage of Network Bursts, Shafer Lab (AID 2284022).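 Note: curves fitted for loss so actives lower network burst percentage.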 An outline of the steps: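 Network burst percentage (spikes in network bursts divided by total spikes) recorded at 37 C over 40 min baseline and 40 min after compound, 0.03-40 uM, in rat cortical cultures at DIV 13 or 15. Analysed as percent change from baseline versus DMSO.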

The nature of test [14]: CCTE_Shafer_MEA_acute_cross_correlation_area: CCTE's Neural Acute Assay for Area of Cross Correlation, Shafer Lab (AID 2284024).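 Note: rat primary cortical neuron networks on 48-well MEA at DIV 13 or 15 with 40 min exposure; area under pooled inter-electrode spike cross-correlation near zero lag as percent change from own baseline; curves fitted for loss of cross-correlation area so actives lower synchrony.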 An outline of the steps:
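Percent change in well-wide cross-correlation area (window around zero lag) between 40 min baseline and 40 min post-compound recordings, 37 C; rat cortical cultures on MEA at DIV 13 or 15, dosed 0.03-40 uM, wells needing >/= 10 active electrodes.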

Test [15] in a line: CCTE_Shafer_MEA_acute_cross_correlation_HWHM: CCTE's Neural Acute Assay for Cross Correlation at Half Width at Half Maximum, Shafer Lab (AID 2284026).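 Note: percent change per well from pre-dose baseline in spike cross-correlogram half width; hits are a decrease in cross-correlogram half width relative to DMSO.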 The gist of the method:
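Per-well percent change in cross-correlogram half width at half maximum, derived from 40-min recordings before and after compound (0.03-40 uM) at 37 C. Cultures were rat cortical neurons, DIV 13 or 15, with adaptive spike detection at 8x rms.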

The nature of test [16]: CCTE_Shafer_MEA_acute_synchrony_index: CCTE's Neural Acute Assay for Synchrony, Shafer Lab (AID 2284027).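 Note: network synchrony index of spontaneous spiking in primary rat cortical neurons on MEAs; fitted for loss of signal so actives lower synchrony relative to DMSO.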 An outline of the steps:
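Plates equilibrated 20 min at 37 C, baseline recorded 40 min, compound (0.03-40 uM) added, then 40 min more recorded. Cells: primary rat cortical neurons, DIV 13 or 15. Per-well synchrony index change analysed in negative direction against DMSO.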

Test [17] in a line: CCTE_Deisenroth_AIME_384WELL_CTox_Active: Cytotoxicity Assessment (CTOX) in CCTE's 384-well Estrogen Receptor Transactivation Assay with AIME metabolic competence (metabolism positive), Deisenroth Lab (AID 2284037; active = hit-call score of the fitted dose curve at least 0.9, where 1 is the maximum;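 note: chemicals first conditioned 2 h by alginate-bound induced rat liver S9 before cells; activity means signal loss indicating cell death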). An outline of the steps: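 Cytotoxicity in VM7Luc4E2 breast cells, 24 hour, measured as protease-substrate fluorescence loss, after 2-hour metabolic conditioning with induced rat hepatic S9 in alginate microspheres. Concentrations 0.002 - 200 uM, 10 points, bidirectional fitting.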

A short description of test [18]: CCTE_Shafer_MEA_dev_firing_rate_mean: CCTE's Neural Network Formation Assay for Mean Firing Rate, Shafer Lab (AID 2284031).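 For AC50: curve fitted for loss of firing so AC50 reflects decreased mean firing rate.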 An outline of the steps:
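Steps: seed rat cortical cells (1.5 x 10^5/well) with laminin on PEI-coated MEA; dose day 0; record DIV 5/7/9/12, full media and compound exchange after DIV 5 and 9 recordings; compute well-mean firing rate AUC.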

Test [19] in a line: CCTE_Shafer_MEA_dev_per_burst_spike_percent: CCTE's Neural Network Formation Assay for Percent of Spikes in a Burst, Shafer Lab (AID 2284032).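 For AC50: fitted as a decrease in burst spike percentage below DMSO baseline.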 The gist of the method: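 Value is trapezoidal AUC over recordings on days 5, 7, 9 and 12 of the well-mean fraction of spikes falling in single-electrode bursts; rat cortical cultures exposed continuously from plating, treatment renewed DIV 5 and 9, fitted downward against DMSO.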

Test [20] addresses Estrogen receptor (Homo sapiens) (UniProt P03372). In words: CCTE_Deisenroth_AIME_384WELL_LUC_Inactive: CCTE's 384-well Estrogen Receptor Transactivation Assay without AIME metabolic competence (ERTA luciferase; metabolism negative), Deisenroth Lab (AID 2284038; active = hit-call score of the fitted dose curve at least 0.9, where 1 is the maximum;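 note: VM7Luc4E2 breast cells given medium preincubated 2 h with S9-free microspheres; hits raise estrogen receptor luciferase signal so potencies reflect agonists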). An outline of the steps: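 VM7Luc4E2 ER transactivation, luciferase bioluminescence after 24 h, using medium pre-incubated 2 h with S9-free alginate microspheres. Concentrations 0.002–200 uM; gain of signal fitted relative to 17beta-estradiol.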

As a reminder, the AC50 is the midpoint of the concentration-response curve, whichever way the signal moves.

Several values for one entry are separate records, joined by “and”; a condition that tells them apart may be missing. Equal entries are not always repeated. Results filed as inconclusive are left out. Some compounds were tested as several samples or in several runs, with calls that do not always agree. Activity calls are given as the source filed them. Rule for the calls, unless noted: active = hit-call score of the fitted dose curve at least 0.9, where 1 is the maximum; inactive = score below 0.9.

Sequence of Estrogen receptor (Homo sapiens) (P03372 whole entry, looked up): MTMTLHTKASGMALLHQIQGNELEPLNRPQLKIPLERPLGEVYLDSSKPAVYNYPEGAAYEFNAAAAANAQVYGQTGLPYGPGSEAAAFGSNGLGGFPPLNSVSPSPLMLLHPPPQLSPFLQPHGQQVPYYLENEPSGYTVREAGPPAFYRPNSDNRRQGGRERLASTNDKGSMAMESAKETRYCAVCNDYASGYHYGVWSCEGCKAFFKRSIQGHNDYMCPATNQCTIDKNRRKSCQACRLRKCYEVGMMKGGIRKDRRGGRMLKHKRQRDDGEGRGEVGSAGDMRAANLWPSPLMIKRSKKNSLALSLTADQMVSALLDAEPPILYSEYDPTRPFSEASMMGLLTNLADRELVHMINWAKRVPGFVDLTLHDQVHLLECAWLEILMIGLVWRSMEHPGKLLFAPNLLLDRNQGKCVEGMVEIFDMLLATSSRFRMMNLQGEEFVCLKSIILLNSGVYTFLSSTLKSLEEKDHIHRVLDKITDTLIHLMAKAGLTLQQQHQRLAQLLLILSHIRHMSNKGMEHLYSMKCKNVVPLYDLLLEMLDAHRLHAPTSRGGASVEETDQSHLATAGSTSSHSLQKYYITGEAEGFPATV

Regarding `O=[N+]([O-])c1cc(C(F)(F)F)c(Cl)c([N+](=O)[O-])c1Nc1ncc(C(F)(F)F)cc1Cl`, the outcome in test [1] was inactive.

`N#CSCSC#N`: the result in test [2], in [3], in [5], in [6], in test [9] and in test [10] was inactive. Also, the compound was classed as inactive in [11], in test [12], in test [14], in test [15] and in test [17]. Further, the AC50 is 92.6 µM (active) in test [4]; 30.5 µM (active) in [7]; 27 µM (active) in test [8]; 30.5 µM (active) in test [13]; 28.4 µM (active) in test [16].

With `CCCCSP(=O)(SCCCC)SCCCC`, the result in test [2] and in test [3] was inactive. Moreover, the AC50 in [18] is 66.3 µM (active) and 11.5 µM (active); in test [19], 31.1 µM (active) and 49.9 µM (active).

In the case of `CCC(=O)Nc1ccc(Cl)c(Cl)c1`, the outcome in [2] and in [3] was inactive. Besides, the AC50 in test [17] was 19.8 µM (active).

Consider `C#CC(C)(C)NC(=O)c1cc(Cl)cc(Cl)c1`, for which the result in test [2], in test [3] and in test [17] was inactive.

`COP(=O)(OC)OC(Br)C(Cl)(Cl)Br` (stereo unspecified): the outcome in test [2], in [3] and in test [4] was inactive. The AC50 in test [18] was 7.31 µM (active) and 13 µM (active); in test [19], 7.85 µM (active) and 19.1 µM (active).

With `S=C1NCCN1`, the outcome in test [2], in test [3], in test [18] and in [19] was inactive.

For `CCOP(=O)(NC(C)C)Oc1ccc(SC)c(C)c1` (stereo unspecified), the result in [2], in test [3], in test [4], in test [5], in test [6] and in test [7] was inactive. In addition, the call in test [9], in test [10], in test [11], in test [12], in test [13] and in [14] was inactive. Also, the outcome in test [16], in test [18] and in test [19] was inactive. Also, the AC50 in test [8] is 30.2 µM (active); in test [18], 22 µM (active); in test [19], 40.7 µM (active).

For the compound `CCOC(=O)CC(SP(=O)(OC)OC)C(=O)OCC` (stereo unspecified), the outcome in [2], in test [3], in test [5], in [6], in test [7] and in test [8] was inactive. The outcome in test [9], in test [10], in test [11], in test [12], in [13] and in [14] was inactive. Further, the compound was classed as inactive in test [15], in test [16], in test [18] and in [19].

Regarding `CCCCOC(=O)[C@@H](C)Oc1ccc(Oc2ccc(C#N)cc2F)cc1`, the outcome in test [2], in test [3], in test [1], in test [17] and in [20] was inactive.

For the compound `O=C(O)c1cc(Oc2ccc(C(F)(F)F)cc2Cl)ccc1[N+](=O)[O-]`, the result in test [2], in test [3], in test [4], in test [5], in test [6] and in test [7] was inactive. Further, the outcome in test [8], in test [9], in test [10], in test [11], in [12] and in test [13] was inactive. Also, the compound was called inactive in [14], in test [15], in [16] and in [17].
